# Sampled rows, rich in hits. Any-hit rate of the full collection: about 4%.
# D1 antag – human D1 dopamine receptor antagonism; actives 3.2% (n = 360,000); activity change, negative = inhibition, % at 10 µM; AID 504652; P21728; HEK293 TREx D1 cells, calcium flux, dopamine EC80; stronger effect = lower value; in the data active = activity change below about -30%; also: % is scaled to controls: 0 for no effect and ±100 for the full control effect
#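 Antagonism measured as reduced calcium response to an EC80 dopamine addition following 180 s compound pre-read; cells were inducible HEK293 Trex D1 plated overnight at 30 C, read kinetically at 1 cycle/sec.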
# TRHR agonist – TRH receptor (human) agonism; P34981; TRHR cells, calcium flux fluo-8, FDSS agonist mode; activation, % at 2 µM; actives 0.18% (n = 360,000); also: 0% is about no effect
# Target sequence (P34981 whole entry, looked up): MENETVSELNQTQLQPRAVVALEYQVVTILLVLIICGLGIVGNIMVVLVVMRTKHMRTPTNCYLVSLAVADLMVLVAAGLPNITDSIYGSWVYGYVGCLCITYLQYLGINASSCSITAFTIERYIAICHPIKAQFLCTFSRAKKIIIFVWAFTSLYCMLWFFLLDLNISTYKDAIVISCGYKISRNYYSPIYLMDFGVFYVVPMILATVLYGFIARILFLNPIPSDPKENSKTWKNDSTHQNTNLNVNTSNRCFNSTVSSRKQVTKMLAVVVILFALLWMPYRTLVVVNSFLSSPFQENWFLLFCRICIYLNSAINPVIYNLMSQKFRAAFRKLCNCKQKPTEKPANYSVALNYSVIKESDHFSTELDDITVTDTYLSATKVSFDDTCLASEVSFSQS
#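 Fluo-8-loaded TRHR cells; 10 s baseline, compound added, kinetic Ca2+ fluorescence read 1/s, agonist mode.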
# D1 ag – human D1 receptor agonism | HEK293 T-REx D1 cells, calcium flux, agonist mode | activation, % at 2 µM | actives 1% (n = 360,000) | AID 504660; also: 0% is about no effect
#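 Agonism was scored from calcium flux recorded over 180 s (1 read/s) after pintool compound addition, following a 10-cycle baseline. Cells were inducible force-coupled HEK293 TREx D1, plated overnight at 30 C and loaded with no-wash calcium dye.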
# GRP78 ERSR act – inducers of ER stress response in human glioma cells; U87-MG GRP78 promoter luciferase reporter, 16 h; Potency, µM, without a hit: top-dose activation, actives largely listed as activators; actives 0.02% (n = 420,000); active = well fitted activation curve with a large enough effect; inconclusive = small, poorly fitted or top-dose-only effect; inactive = no such curve, though single readings can be large or run the other way; also: potency is read from the fitted curve at half-maximal effect; series mostly up to about 76 µM; % of control where 0% means no effect; nearly all actives have a fitted effect of over 35% in size
#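 Stably transfected U87-MG human glioma cells carrying a GRP78-based luminescent sensor were seeded at 1000 cells/well, pin-dosed with compounds and incubated 16 h. Luciferase reagent was then added, and end-point luminescence was read after 10 min at room temperature.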
# TRHR enhancer – allosteric enhancers of human TRH receptor. TRHR cells, fluo-8 calcium fluorescence, EC20 TRH enhancement. enhancement, % at 2 µM. actives 0.66% (n = 360,000). AID 493056; in the data active = enhancement above about 30%; also: 0% is about no effect
#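 Enhancer read-out: after compound pinning and an initial kinetic agonist-mode read, an EC20 of TRH (10 nM final) was injected and fluo-8 calcium signal (Ex 480/Em 530) followed at 1 s/cycle for 100 cycles in TRHR-expressing cells.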
# D1 potentiator – potentiators of human D1 dopamine receptor; HEK293 TREx D1 cells, calcium flux, dopamine EC20 potentiation; potentiation, % at 10 µM; actives 0.036% (n = 360,000); AID 504651; in the data active = potentiation above about 30%; also: 0% is about no effect
# Active calls of the source: *; ? = inconclusive; nt = no result given. Rule as the data show it, unless noted: active = activation above about 30%; inactive = the rest.
SMILES,D1 antag,TRHR agonist,D1 ag,GRP78 ERSR act,TRHR enhancer,D1 potentiator
CC1CCN(S(=O)(=O)c2ccc(C(=O)NCc3cccnc3)cc2)CC1,-14,0,2,-5%,-5,2
Cc1ccc(-c2nc3scc(CCNS(=O)(=O)c4c(C)noc4C)n3n2)cc1,nt,-1,32*,-3%,9,-2
O=C(Nc1cccc(F)c1)NC1CC2CCCC(C1)N2C1CC1 (configuration not stated),-34*,0,3,-2%,0,-10
COc1ccccc1NS(=O)(=O)c1cc(NC(=S)NCCN2CCOCC2)ccc1N1CCOCC1,-34*,0,1,-1%,-8,1
O=C1C=CC(=O)N1c1cccc(-c2ccccc2)c1,-43*,2,5,-14%,-1,-10
Cc1cc(NC(=O)CSc2ccccc2)no1,-19,0,1,3%,-5,-1
Cc1c(C)n(Cc2ccc(F)cc2)c2ccc(C(=O)NCCN3CCOCC3)cc12,-30*,0,6,-5%,-2,-19
O=C(c1cccc(S(=O)(=O)N2CCc3ccccc32)c1)N1CCc2ccccc2C1,-82*,1,11,-4%,-3,nt
CSc1ccc(CNC(=O)c2c(C)noc2C)s1,6,-1,1,-3%,2,0
CCOC(=O)N1CCN(S(=O)(=O)c2ccc(Br)s2)CC1,-5,0,3,-3%,1,-2
O=C(CSc1nncn1-c1ccccc1F)NC1CCCCC1,0,1,2,5%,14,-3
N#Cc1cc(Nc2c(N)nc[nH]c2=O)c([N+](=O)[O-])cc1C#N,-5,2,1,-1%,1,-1
Nn1cnc2c([nH]c3ccccc32)c1=O,-32*,-2,2,-1%,-3,0
Cc1cc2cc(CNS(=O)(=O)c3ccc4ccccc4c3)ccc2n1C,1,0,-2,-5%,1,-3
O=C1CN(C(=O)Cc2ccccc2)C(c2ccc(F)cc2)c2cc(Br)ccc2N1 (configuration not stated),-48*,0,2,-3%,0,4
CC(=O)N1c2ccc(S(=O)(=O)N3CCC(C(=O)Nc4cccc(Cl)c4C)CC3)cc2CC1C (configuration not stated),-4,-1,2,0%,-5,2
Cc1cc(Cl)ccc1OC(C)c1nnc(N)s1 (configuration not stated),-49*,0,3,-4%,-2,-2
CCn1c(C)c(C)c2cc(C(=O)NCc3ccc(F)cc3)ccc21,16,-1,34*,-1%,5,-4
c1ccc(CNc2nc(NCc3ccccc3)c3ccccc3n2)cc1,-35*,1,38*,-17%,-9,3
O=C(CCCCN1CCCCC1)c1ccc2c(c1)Cc1ccccc1-2,-36*,0,31*,-5%,17,-3
Cc1ccc(S(=O)(=O)N2CCOCC2)cc1C(=O)N1CC(C)CC(C)C1 (configuration not stated),nt,nt,nt,-4%,nt,nt
O=C(CSc1cn[nH]n1)Nc1ccc(O)c(C(=O)O)c1,11,0,2,-7%,-2,-8
CC1CN(C(=O)CCC(=O)NCc2ccccc2)c2ccccc2S1 (configuration not stated),-3,-1,6,-2%,5,-2
COc1ccc(NC(=O)c2cc(=O)c3ccccc3o2)cn1,0,0,2,2%,4,-5
Cc1cccc(CCNC(=O)CN(C)S(=O)(=O)c2ccc3c(c2)c(=O)n(C)c(=O)n3C)c1,4,0,1,0%,-7,-7
SMILES,D1 antag,TRHR agonist,D1 ag,GRP78 ERSR act,TRHR enhancer,D1 potentiator
CCC(=O)Nc1ccc(-c2cc3ccccc3oc2=O)cc1,-5,0,1,3%,1,-5
Cc1cc(C(=O)NCc2ccc(S(N)(=O)=O)cc2)c(C)o1,-4,0,0,0%,2,5
Cc1ccc(Nc2cc(C)nc3ccc(C)cc23)cc1,-33*,0,4,-3%,9,-6
Cc1cccc(NC(=O)c2ccc(C(=O)c3ccccc3)cc2)n1,-35*,0,4,4%,-9,0
CCN(CC)CCCNC(=S)N1CCN(c2nc3ccccc3n2CC)CC1,-35*,0,1,-6%,1,-11
CS(=O)(=O)c1ccc(C(=O)OCC(=O)NC(=O)C2CCCCC2)cc1[N+](=O)[O-],-33*,0,7,-14%,18,-4
O=C(NCc1ccco1)c1ccccc1-c1nc(-c2ccc(F)cc2)no1,-45*,0,0,0%,8,2
O=C(COC(=O)CCc1c[nH]c2ccccc12)NCCc1ccccc1,8,1,13,-4%,18,-4
Cc1ccc(C(=O)Nc2ccc3nc(SCC(=O)N4CCc5ccccc54)sc3c2)cc1,-5,1,4,-2%,-4,-1
O=C(Nc1ccc2c(c1)OCCO2)c1ccc(NC(=O)C2CCCO2)cc1 (configuration not stated),-49*,1,1,-11%,-5,-6
COc1ccccc1CCNCc1ccc(OC)c(OCc2ccccc2)c1,-58*,1,62*,-3%,0,-12
O=c1cc(C(F)(F)F)nc(-n2[nH]c3c(c2=O)CCCC3)[nH]1,-6,0,0,-2%,11,-5
CC1CCCN(S(=O)(=O)c2ccc(NC(=O)CN3CCN(C)CC3)cc2)C1 (configuration not stated),-2,0,5,-4%,-5,5
CN(C)CCCNC(=S)Nc1ccc(-c2ccccc2)cc1,-7,5,34*,2%,-7,-3
CCOC(=O)/C(=N\Nc1ccc(C(C)=O)cc1)c1csc(Nc2ccccc2)n1,2,9,54*,0%,-19,-7
Cc1sc(N/N=C/c2cccnc2)nc1-c1ccc(Cl)cc1,-33*,0,-1,-1%,3,-10
CCOc1ccccc1C(=O)NCc1ccc2c(c1)CCN2C(=O)c1ccccc1,-38*,-1,5,-3%,-6,-4
O=C(COc1ccc2c(c1)OCO2)Nc1nnc(Cc2ccccc2)s1,-7,0,3,-4%,-13,0
CCn1c(/C(C#N)=C(\O)CCc2ccccc2)nc2ccccc21,6,0,3,-2%,-3,0
Cc1ccc(CN(Cc2ccco2)C(=O)c2oc3ccc(C)cc3c2C)cc1,12,5,37*,9%,3,-2
CCN(CC)S(=O)(=O)c1ccc(S(=O)(=O)N2CCN(CCC#N)CC2)cc1,0,0,2,-1%,-1,13
COC(=O)c1ccc(NC(=O)CC2C(=O)N(c3cccc(F)c3)C(=O)N2CC(C)C)cc1 (configuration not stated),-33*,-2,10,0%,10,0
C=CCN(CC=C)CCOc1ccc(C)cc1[N+](=O)[O-],-18,0,1,10%,-1,-3
O=C(c1ccc(COc2ccccc2Br)cc1)N1CCCCCC1,-37*,0,18,1%,-10,-10
